A selection: hits, their analogues and other compounds. The true share with any hit is near 2.8%.
PTHR1 ag: PTHR1 (human) receptor agonism. Q03431. HEK293 GP2 PTHR1 cells, GloSensor cAMP luminescence, 1 h. Potency, µM (doses to about 115 µM), for the others: top-dose activation, hits mostly activators. 410,000 tested, 0.075% active; further: potency means the concentration at half of the fitted maximal effect; nearly all actives have a fitted effect of over 55% in size
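HEK-293-derived GP2 cells expressing PTHR1 and a GloSensor cAMP reporter, 3,000/well, plated overnight, given luciferin plus IBMX (each 0.5 mM as added) for 1 h at 37 °C, then compound for 1 h at 37 °C. Luminescence was read after 15 min at room temperature.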
D3 ag: agonists of human D3 dopamine receptor. max activation, %. 410,000 tested, 0.58% active. D3R DiscoveRx beta-arrestin cells, luminescence, 90 min; in the data active means max activation above about 30%; further: 0% is about no effect
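Agonist-mode cell screen: cells plated at 1500/well and incubated overnight at 37 °C, then exposed to library compounds for 90 min at 37 °C. Detection reagent was added for 30–60 min at room temperature, and luminescence was read.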
a7 integrin act: activators of alpha7 integrin expression for muscular dystrophy; alpha7betagal myoblasts, beta-gal FDG fluorescence, 48 h; Potency, µM (highest dose often 38.3 µM), inactives show at the highest dose activation, most hits filed as activators; 350,000 tested, 0.064% active; AID 624291;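 further: potency means the concentration at half of the fitted maximal effect; 100% = response of the positive control SU9516; nearly all actives have a fitted effect of over 60% in size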
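alpha7betagal+/- myoblasts (passage 13, 250/well) treated 48 h at 37C with compounds at 1:260 dilution of DMSO stock. Lysed, then beta-galactosidase activity read as FDG fluorescence (ex 480/em 540) after 30 min, with pre-read for autofluorescence.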
DRD3 antagonist: blocks the human D3 dopamine receptor; P35462; D3R cells, DiscoveRx beta-arrestin luminescence, antagonist mode; hits give low values; max response, negative = inhibition, %; 360,000 tested, 2.5% active; AID 652054; in the data active means max response below about -50%; inconclusive means no clear call, values can overlap the other calls; further: on the % scale 0 is the no-effect control and ±100 the full control effect
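Cells plated overnight at 1500 cells/well, then exposed to library compounds with dopamine controls for 90 minutes at 37 degrees C. DiscoveRx reagent added for 30–60 minutes at room temperature; luminescence read, quantitative HTS format.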
CBFb-RUNX1 inh: CBF-beta/RUNX1 interaction disruption; 230,000 tested, under 10 active; AID 1477; Potency, µM (series often up to 59.8 µM), without a hit: at the top dose activity, negative = inhibition, hits mostly inhibitors; AlphaScreen CBFb-His/RUNX1-biotin binding, biochemical; Q01196+Q13951; further: % of control where 0% means no effect
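AlphaScreen binding: CBFb-His and RUNX1-biotin (30 nM each) preincubated 20 min, compound added for 15 min, then nickel and streptavidin beads for 90 min, all at room temperature. Disruption of the interaction by any mechanism counts as activity.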
MBNL1 CUG block: blocks human MBNL1 binding to CUG repeat RNA | Q9NR56 | TR-FRET MBNL1-His/biotin-(CUG)12 binding, 665/545 ratio | Potency, µM (titrated, usually from 57.5 µM), inactives show at the top dose activity change, negative = inhibition, hits mostly inhibitors | 280,000 tested, 0.036% active; active means well fitted inhibition curve with a large enough effect in the signal ratio, with a control signal flat, not every such curve was filed as active; inconclusive means small, poorly fitted or top-dose-only effect, or effect the other way, or a change in a side signal; inactive means no such curve, though single readings can be large or run the other way; the % refers to the signal ratio; further: potency means the concentration at half of the fitted maximal effect; on the % scale 0 is the no-effect control and ±100 the full control effect
Target sequence (Q9NR56 whole entry, looked up): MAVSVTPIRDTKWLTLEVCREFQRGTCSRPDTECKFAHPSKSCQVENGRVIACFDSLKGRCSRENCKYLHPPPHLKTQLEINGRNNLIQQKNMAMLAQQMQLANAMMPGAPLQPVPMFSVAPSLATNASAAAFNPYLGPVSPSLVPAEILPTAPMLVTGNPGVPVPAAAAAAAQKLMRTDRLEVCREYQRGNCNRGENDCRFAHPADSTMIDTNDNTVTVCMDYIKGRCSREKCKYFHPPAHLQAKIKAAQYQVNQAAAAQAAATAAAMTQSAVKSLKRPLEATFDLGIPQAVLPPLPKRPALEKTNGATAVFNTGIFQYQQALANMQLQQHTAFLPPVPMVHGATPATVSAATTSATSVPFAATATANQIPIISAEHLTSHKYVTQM
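TR-FRET between His-tagged MBNL1 and biotin-(CUG)12 RNA, detected with Tb anti-His antibody (0.055 ng/ul) and streptavidin-XL665 (5 nM), 60 min at room temperature. Compounds titrated 92 nM to 58 uM; 665/545 nm ratio normalized to buffer and complex controls.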
Starred values were filed as active, the others as inactive; [ ] = remark or other dose. Unless noted, the call rests on the fitted dose curve; in most records, active means well fitted curve in the direction sought with a large enough effect; inconclusive means small, poorly fitted or top-dose-only effect, or another doubt; inactive means no such curve, though single readings can be large; an effect the other way counts as inactive or inconclusive.

Screening Fc1ccc2c(c1)nnn2C1CCN(Cc2nnnn2CCc2ccccc2)CC1 returned PTHR1 ag -14.8%[57.5 µM], D3 ag -9.1, a7 integrin act -10.4%, DRD3 antagonist -74.7*, CBFb-RUNX1 inh -5.2% and MBNL1 CUG block -10.4%.
For CN1CCN(c2ncnc(Cl)c2N)CC1 the results were PTHR1 ag inconclusive, D3 ag -8.3, a7 integrin act 26.1%, DRD3 antagonist -1.4, CBFb-RUNX1 inh 5.6% and MBNL1 CUG block 2.7%.
`CC(Cc1ccccc1Sc1ccc(O)cc1)N(C)C` (stereo unspecified) gave PTHR1 ag inactive, D3 ag -15.2, a7 integrin act -25.4%, DRD3 antagonist -51.8*, CBFb-RUNX1 inh -1.4% and MBNL1 CUG block -5.0%.
COc1ccccc1CCNC1CCCCCC1 was read as PTHR1 ag 13.9%, D3 ag -13.4, a7 integrin act -12.9%, DRD3 antagonist inconclusive and MBNL1 CUG block -3.0%.
OC1(c2ccc(F)cc2)CC2CCC(C1)N2Cc1nnnn1C1CCCC1 (stereo unspecified) was read as PTHR1 ag -5.1%[57.5 µM], D3 ag -22.5, a7 integrin act 21.5%, DRD3 antagonist -109.8*, CBFb-RUNX1 inh -0.7% and MBNL1 CUG block 1.0%.
c1ccc(CCn2nnnc2CN2CCC(n3nnc4ccccc43)CC2)cc1 was read as PTHR1 ag -23.9%[57.5 µM], D3 ag -2.4, a7 integrin act 0.0%, DRD3 antagonist inconclusive, CBFb-RUNX1 inh 5.7% and MBNL1 CUG block 1.2%.
CC(Cc1ccccc1Sc1ccccc1)N(C)C (stereo unspecified) was read as PTHR1 ag inactive, D3 ag -17.1, a7 integrin act -39.1%, DRD3 antagonist -64.5*, CBFb-RUNX1 inh -0.4% and MBNL1 CUG block -22.1%.
For CN1CCN(c2nc(N)c(Br)c(Cl)n2)CC1 the results were PTHR1 ag -15.0%, D3 ag -1.6, a7 integrin act 14.8%, DRD3 antagonist -68.6*, CBFb-RUNX1 inh 1.7% and MBNL1 CUG block 0.2%.
For Nc1nc(N)c2nc(CNc3ccc(C(=O)N[C@@H](CCC(=O)O)C(=O)O)cc3)cnc2n1 the results were D3 ag 5.5.
`O=c1[nH]c(=S)n(Cc2ccco2)c(O)c1C=NCc1cccs1` gave PTHR1 ag -61.7%, D3 ag -3.6, a7 integrin act 0.6%, DRD3 antagonist -70.3*, CBFb-RUNX1 inh -26.6% and MBNL1 CUG block 194.5%.
Screening O=[N+]([O-])/N=C1\NCCN1Cc1ccc(Cl)nc1 returned D3 ag 10.5.
CN1CCN(Cc2ccccc2Sc2ccccc2)CC1 was read as PTHR1 ag inactive, D3 ag -18.9, a7 integrin act -13.8%, DRD3 antagonist -51.5*, CBFb-RUNX1 inh 4.1% and MBNL1 CUG block -28.7%.
CC(N)Cc1ccccc1Sc1ccc(O)cc1 (stereo unspecified) was read as CBFb-RUNX1 inh 2.3% and MBNL1 CUG block -2.5%.
For Fc1ccc2c(c1)nnn2C1CCN(Cc2ccccc2)CC1 the results were PTHR1 ag inactive, D3 ag -9.0, a7 integrin act -13.9%, DRD3 antagonist -77.8*, CBFb-RUNX1 inh 13.0% and MBNL1 CUG block -8.4%.
C[C@@H](Cc1ccccc1)N(C)C was read as D3 ag -4.1.
`Fc1ccc(Cn2nnnc2CN2CCC(n3nnc4cc(C(F)(F)F)ccc43)CC2)cc1` gave PTHR1 ag -39.9%, D3 ag -7.9, a7 integrin act -3.5%, DRD3 antagonist 6.1, CBFb-RUNX1 inh 15.6% and MBNL1 CUG block -11.8%.
`CCCCC[C@@H](O)C1C(=O)OC(C)[C@H](O)/C=C/C=C/C=C/C=C/C=C(\C)C(O)C(O)C(O)C[C@H](O)C[C@H](O)C[C@H](O)C[C@H](O)C[C@@H]1O` (stereo partly specified) gave D3 ag 2.0.
Screening CC(C)Br returned CBFb-RUNX1 inh 2.7%[21.7 µM].

Screens deposited in PubChem BioAssay by National Center for Advancing Translational Sciences (NCATS).
